Results filed as inconclusive are left out. Where a call stands in place of a potency, no number is given. Values without a mark were called inactive. Calls of active or inactive are those of the source. Calls come from the whole dose curve; as a rule, active = well fitted curve in the direction sought with a large enough effect; inconclusive = small, poorly fitted or top-dose-only effect, or another doubt; inactive = no such curve, though single readings can be large; an effect the other way counts as inactive or inconclusive. Where a SMILES comes first, the peptide text is derived from it. Bridges are numbered along the chain shown (N, C = ends). [ ]: non-standard residue; d: D form. The star is where a group is joined. X1 = CCC(C)C(N)C1=NC(C(=O)*)CS1; PhLac = O=C(O)[CH](O)Cc1ccccc1; NMeV = CN[CH](C(=O)O)C(C)C; dOrn = NCCC[C@@H](N)C(=O)O
Tests used:
[1] = P-glycoprotein substrates identified in KB-3-1 adenocarcinoma cell line, qHTS therapeutic library screen (AID 1346986); note: nearly all actives have a fitted effect of over 60% in size
Outline: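 Cells seeded 500/well in DMEM/10% FCS; compounds pinned in dose-response; 72 h incubation; CellTiter-Glo added, 5 min, luminescence. KB-8-5-11 run ±tariquidar to test reversal of P-gp resistance.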

[2] = P-glycoprotein substrates identified in KB-8-5-11 adenocarcinoma cell line, qHTS therapeutic library screen (AID 1346987); note: nearly all actives have a fitted effect of over 65% in size
Outline: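 KB-8-5-11, a colchicine-selected P-gp-overexpressing KB-3-1 subline, was grown without colchicine for the assay. Cells were seeded at 500 cells/well, dosed in concentration-response and incubated 72 h at 37 degree C, 5% CO2. Viability was read by CellTiter-Glo luminescence.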

## COc1cc(C2Oc3c(O)cc(CCCO)cc3C2CO)ccc1O[C@H]1O[C@H](C)[C@@H](O)[C@H](O)[C@@H]1O (some centres not stated)
[1]
  Potency: inactive
[2]
  Potency: inactive

## CCN[C@@H]1C[C@H](N)[C@@H](O[C@H]2OC(CN)=CC[C@H]2N)[C@H](O)[C@H]1O[C@H]1OC[C@](C)(O)[C@H](NC)[C@H]1O
[1]
  Potency: inactive
[2]
  Potency: inactive

## O=C(O[C@H]1[C@@H]2C[C@@H]3OC[C@@](O)([C@H]2[C@H](O[C@@H]2O[C@H](CO)[C@@H](O)[C@H](O)[C@H]2O)O3)[C@@H]1O)c1ccccc1
[1]
  Potency: inactive
[2]
  Potency: inactive

## Clc1ccc2c(c1)C1=NCCN1c1c(-c3noc(C4CC4)n3)ncn1-2
[1]
  Potency: inactive
[2]
  Potency: inactive

## C=C(C)[C@H]1C[C@@H](O)C(=C)CC[C@@H](O)C(=C)[C@@H](O)C1
[1]
  Potency: inactive
[2]
  Potency: inactive

## CCC(C)C(N)C1=NC(C(=O)N[C@@H](CC(C)C)C(=O)N[C@H](CCC(=O)O)C(=O)N[C@H](C(=O)N[C@H]2CCCCNC(=O)[C@H](CC(N)=O)NC(=O)[C@@H](CC(=O)O)NC(=O)[C@H](Cc3cnc[nH]3)NC(=O)[C@@H](Cc3ccccc3)NC(=O)[C@H]([C@@H](C)CC)NC(=O)[C@@H](CCCN)NC2=O)[C@@H](C)CC)CS1 (some centres not stated) (X1-L[dE]IK[dOrn]I[dF]H[dD]N; lactam 4-C)
[1]
  Potency: inactive
[2]
  Potency: inactive

## O=C1Nc2ccc(O)cc2O[C@H]1O[C@@H]1O[C@H](CO)[C@@H](O)[C@H](O)[C@H]1O
[1]
  Potency: inactive
[2]
  Potency: inactive

## CC1(C)CCCC2(C)C(CO)C3CCC2C31 (configuration not stated)
[1]
  Potency: inactive
[2]
  Potency: inactive

## CCN(c1cc(C#CCN2CCOCC2)cc(C(=O)NCc2c(C)cc(C)[nH]c2=O)c1C)C1CCC(N(C)CCOC)CC1 (configuration not stated)
[1]
  Potency: inactive
[2]
  Potency: inactive

## CO[C@@]12CC3[C@@H]([C@@H](O)[C@@H](OC(C)=O)C4[C@](C)(COC(C)=O)CCC[C@]34C)[C@@H](C)C1=CC(=O)O2 (some centres not stated)
[1]
  Potency: inactive
[2]
  Potency: inactive

## COc1ccc2c(c1O)OC[C@H]1c3ccc(O)cc3O[C@@H]21
[1]
  Potency: inactive
[2]
  Potency: inactive

## CC1=CCC2C(C)(CO)CCCC2(CO)C1CO (configuration not stated)
[1]
  Potency: inactive
[2]
  Potency: inactive

## CC(=O)C1CCC2(C)C3=C(CCC12C)C1(C)CCC(=O)C(C)(C)C1CC3 (configuration not stated)
[1]
  Potency: inactive
[2]
  Potency: inactive

## CC(C)C(C(=O)N1CCCC1C(=O)O)N(C)C(=O)C(O)Cc1ccccc1 (configuration not stated) (H-[PhLac]-[NMeV]-Pro-OH; configuration not given here)
[1]
  Potency: inactive
[2]
  Potency: inactive

## CC1(C)CCC(C)(C)c2cc([C@@H](O)C(=O)Nc3ccc(C(=O)O)cc3F)ccc21
[1]
  Potency: inactive
[2]
  Potency: inactive

## C=C1CCC2C(C)(COC3OC(COC(=O)CC(=O)O)C(O)C(O)C3O)CCCC2(C)C1CCC1=CCOC1=O (configuration not stated)
[1]
  Potency: inactive
[2]
  Potency: inactive

## COC(=O)C1=COC(O[C@@H]2O[C@H](CO)[C@@H](O)[C@H](O)[C@H]2O)/C(=C\COC(=O)c2ccc(OC3OC(CO)C(O)C(O)C3O)c(OC)c2)C1CC(=O)OCCc1ccc(O)cc1 (some centres not stated)
[1]
  outcome: inactive [at 9.29 µM]
[2]
  outcome: inactive [at 9.29 µM]

## CC(=O)NC(C(=O)OC1CCC(C)(C)C2CC=C3C(=O)OCC3(O)C12C)C(C)C (configuration not stated)
[1]
  Potency: inactive
[2]
  Potency: inactive

## C[C@@H]1O[C@@H](O[C@H]2[C@H](OC(=O)C34CCC(C)(C)CC3C3=CCC5C6(C)CC(O)C(O[C@@H]7O[C@H](CO)[C@@H](O)[C@H](O)[C@H]7O)C(C)(C(=O)O)C6CCC5(C)C3(CO)CC4)O[C@H](C)[C@H](O)[C@@H]2O)[C@H](O)[C@H](O)[C@H]1O[C@@H]1OC[C@@H](O)[C@H](O)[C@H]1O (some centres not stated)
[1]
  outcome: inactive [at 9.29 µM]
[2]
  outcome: inactive [at 9.29 µM]

## O=C(CCO[C@@H]1O[C@H](CO)[C@@H](O)[C@H](O)[C@H]1O)c1ccc(O)cc1
[1]
  Potency: inactive
[2]
  Potency: inactive

## O=C(/C=C/c1ccccc1)OCC1=CC[C@@H]2C(C(=O)O)=CO[C@@H](O[C@@H]3O[C@H](CO)[C@@H](O)[C@H](O)[C@H]3O)[C@H]12
[1]
  Potency: inactive
[2]
  Potency: inactive

## COc1cc([C@H]2OC[C@]3(OC(C)=O)[C@@H](c4ccc(O[C@@H]5O[C@H](CO)[C@@H](O)[C@H](O)[C@H]5O)c(OC)c4)OC[C@H]23)ccc1O
[1]
  Potency: inactive
[2]
  Potency: inactive

## C[C@@H]1CC[C@]2(C(=O)O)CC[C@]3(C(=O)O)C(=CCC4[C@@]5(C)CC[C@H](O[C@@H]6O[C@@H](C)[C@H](O[C@@H]7O[C@H](CO)[C@@H](O)[C@H](O)[C@H]7O)[C@@H](O)[C@H]6O)C(C)(C)C5CC[C@]43C)C2[C@H]1C (some centres not stated)
[1]
  Potency: inactive
[2]
  Potency: inactive

## O=C(O)CCc1cccc(O[C@@H]2O[C@H](CO)[C@@H](O)[C@H](O)[C@H]2O)c1O
[1]
  Potency: inactive
[2]
  Potency: inactive

## C[C@@H](O)[C@H](N)C(=O)N1CCC[C@H]1C(=O)N1CCC[C@H]1C(=O)N[C@H](C(N)=O)[C@@H](C)O (H-TPPT-NH2)
[1]
  outcome: inactive [at 9.29 µM]
[2]
  outcome: inactive [at 9.29 µM]

## CC(C)C1=CC2=CCC3[C@](C)(CCC[C@@]3(C)C(=O)O)C2CC1O (some centres not stated)
[1]
  Potency: inactive
[2]
  Potency: inactive
